High-throughput results (PubChem BioAssay)
Hits are enriched below; roughly 2.8% of the tested compounds scored in any of these assays.
Pol beta inh: qHTS Assay for Inhibitors of DNA Polymerase Beta | Pol beta primer extension/strand displacement, fluorescence kinetic | P06746 | actives 1.3% (n = 340,000) | Potency, µM (titrated, usually from 114 µM), inactives show top-dose activity change, negative = inhibition, usual class: inhibitors | AID 485314, 2010; also: potency is read from the fitted curve at half-maximal effect; % is scaled to controls: 0 for no effect and ±100 for the full control effect
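Values derive from four-parameter Hill fits of normalized kinetic data: reads at 0 and 10 min following addition of 50 nM substrate to 10 nM Pol beta preincubated 15 min with compound.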
FEN1 inhibitor: qHTS Assay for the Inhibitors of Human Flap endonuclease 1 (FEN1); P39748; Recombinant FEN1 flap cleavage, fluorescence, 15 min; Potency, µM (highest dose often 114 µM), inactives show at the top dose activity change, negative = inhibition, most hits filed as inhibitors; actives 0.35% (n = 390,000); AID 588795, 2011; also: potency is read from the fitted curve at half-maximal effect; % is scaled to controls: 0 for no effect and ±100 for the full control effect; nearly all actives have a fitted effect of over 65% in size
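Quantitative HTS format: each compound was titrated, incubated with 10 nM nuclease for 15 min at room temperature, then challenged with flap substrate at 50 nM final. Signal change over 15 min gave concentration–effect curves.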
Pol kappa inh-1: qHTS for Inhibitors of Polymerase Kappa. AID 588579, 2011. DNA polymerase kappa (Homo sapiens), Q9UBT6. actives 0.53% (n = 400,000). purified Pol kappa, fluorescent DNA synthesis assay, 10 min. Potency, µM (top dose mostly 107 µM), without a hit: at the highest dose activity, negative = inhibition, usual class: inhibitors; also: potency is read from the fitted curve at half-maximal effect; % is scaled to controls: 0 for no effect and ±100 for the full control effect
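50 nM final substrate added after 15 min RT preincubation of 10 nM Pol kappa with compound; fluorescence read at 0 and 10 min.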
PI5P4Ka inh: qHTS for Inhibitors of phosphatidylinositol 5-phosphate 4-kinase (PI5P4K). Phosphatidylinositol 5-phosphate 4-kinase type-2 alpha (Homo sapiens), P48426. max response, %. AID 652105, 2013. PI5P4Kalpha enzyme, ADP-Glo luminescence, 60 min; active compounds read low. actives 1.2% (n = 330,000); active = max response of -50% or lower; inconclusive = between -30% and -50%; inactive = -30% or higher; also: value at the top dose of about 77 µM; % is scaled to controls: 0 for no effect and ±100 for the full control effect
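Enzyme plus substrate dispensed, test compounds pinned in, then ATP (5 microM final) added. After 60 min at RT, ADP-Glo reagent 1 for 45 min and reagent 2 for 30 min preceded luminescence imaging.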
POLI inh: qHTS for Inhibitors of Polymerase Iota. Potency, µM (highest dose often 115 µM), without a hit: at the top dose activity, negative = inhibition, actives largely listed as inhibitors. Pol iota fluorescent replication assay, 10 min. actives 1% (n = 390,000). AID 588590, 2011. DNA polymerase iota (Homo sapiens), Q9UNA4; also: potency is read from the fitted curve at half-maximal effect
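Pol iota at 10 nM preincubated 15 min with compounds at room temperature; reaction started with fluorescent substrate, 50 nM final. Fluorescence read kinetically at 0 and 10 min; buffer-only wells as negative control.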
Pol eta inh-1: qHTS for Inhibitors of Polymerase Eta | DNA polymerase eta (Homo sapiens), Q9Y253 | recombinant Pol eta, fluorescent DNA replication assay | Potency, µM (top dose mostly 114 µM), for the others: at the top dose activity change, negative = inhibition, actives largely listed as inhibitors | actives 1.2% (n = 390,000) | AID 588591, 2011; also: potency is read from the fitted curve at half-maximal effect; % is scaled to controls: 0 for no effect and ±100 for the full control effect
Target sequence (Q9Y253 whole entry, looked up): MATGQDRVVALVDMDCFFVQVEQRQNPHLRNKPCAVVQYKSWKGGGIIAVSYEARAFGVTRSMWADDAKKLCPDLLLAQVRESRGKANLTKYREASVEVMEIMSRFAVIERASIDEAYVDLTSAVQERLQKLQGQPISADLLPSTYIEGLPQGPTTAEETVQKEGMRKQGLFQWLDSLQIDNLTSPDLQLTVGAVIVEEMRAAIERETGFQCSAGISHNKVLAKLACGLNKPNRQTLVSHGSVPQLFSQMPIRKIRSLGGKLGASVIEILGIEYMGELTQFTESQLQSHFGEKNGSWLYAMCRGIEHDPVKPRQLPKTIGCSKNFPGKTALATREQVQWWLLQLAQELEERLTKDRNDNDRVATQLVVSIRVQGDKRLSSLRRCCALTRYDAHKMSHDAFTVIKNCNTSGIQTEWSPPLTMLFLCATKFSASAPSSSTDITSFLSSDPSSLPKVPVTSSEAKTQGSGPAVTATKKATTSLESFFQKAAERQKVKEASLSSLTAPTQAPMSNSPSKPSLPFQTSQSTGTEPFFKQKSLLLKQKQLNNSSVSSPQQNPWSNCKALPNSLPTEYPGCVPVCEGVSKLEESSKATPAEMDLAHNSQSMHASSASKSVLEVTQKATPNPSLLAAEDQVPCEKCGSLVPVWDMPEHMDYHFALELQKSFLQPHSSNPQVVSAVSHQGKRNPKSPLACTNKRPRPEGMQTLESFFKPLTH
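Fluorescent replication assay: 50 nM final substrate added after a 15 min room-temperature compound preincubation with 10 nM enzyme. Signal taken at 0 min and again at 10 min.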
HEK293 viability: Secondary Assay for Inhibitors of Human Galactokinase (GALK): HEK-293 Cell Viability Assay; shares compounds with Pol eta inh-1; HEK-293 viability, ATP luminescence (CellTiter-Glo), 24/48 h; Potency, µM (series often up to 46.1 µM), for the others: at the top dose activity change, negative = cytotoxicity, most hits filed as inhibitors; actives 10% (n = 170); also: potency is read from the fitted curve at half-maximal effect; % is scaled to controls: 0 for no effect and ±100 for the full control effect
Pol kappa inh-2: qHTS for Inhibitors of Polymerase Kappa: Confirmatory Assay for Cherry-picked Compounds. shares compounds with Pol eta inh-1. purified Pol-kappa, fluorescent strand-displacement substrate. Potency, µM, most hits filed as inhibitors. actives 76% (n = 920). AID 720501, 2013; also: potency is read from the fitted curve at half-maximal effect
Pol eta inh-2: qHTS for Inhibitors of Polymerase Eta: Confirmatory Assay for Cherry-picked Compounds. shares compounds with Pol eta inh-1. Pol eta primer extension, TAMRA/BHQ fluorescence, 10 min. Potency, µM, usual class: inhibitors. actives 64% (n = 2,600). AID 720502, 2013; also: potency is read from the fitted curve at half-maximal effect
Starred values were filed as active, the others as inactive; ? = inconclusive; · = no result given; [ ] = dose if it differs, or a comment. Unless noted, calls follow the shape of the dose curve; as a rule, active = well fitted curve in the direction sought with a large enough effect; inconclusive = small, poorly fitted or top-dose-only effect, or another doubt; inactive = no such curve, though single readings can be large; an effect the other way counts as inactive or inconclusive.

SMILES	Pol beta inh	FEN1 inhibitor	Pol kappa inh-1	PI5P4Ka inh	POLI inh	Pol eta inh-1	Pol eta inh-2	others
NNc1nccc(Nc2ccccc2C(=O)O)n1	?	-23%	?	-54*	?	13µM*	?
O=C(COC(=O)C1CC1)Nc1ncc(C(F)(F)F)cc1Cl	0%	-2%	2%	-5	57%	0%	·
O=C(NCc1cc(Cl)cc(Cl)c1)c1csc([C@@H]2C[C@H](O)[C@@H](CO)O2)n1	·	·	·	0	·	·	·
O=S(=O)(Nc1c(S(=O)(=O)c2ccccc2)c2nc3ccccc3nc2n1C1CCCCC1)c1ccccc1	3%	-16%	-16%	-2	3.5µM*	22µM*	·	Pol kappa inh-2=30*
O=S(=O)(c1ccc(F)cc1)N1CCC2(CC1)OCCN2S(=O)(=O)c1cccs1	·	-3%	1%	3	20%	-12%	·
Cc1cccc2cc(/C=N/NC(=O)c3ccccc3O)c(Cl)nc12	28µM*	1%	-3%	-1	-14%	?	?
O=C(O)c1cccc(N/N=C/C2=C(Cl)c3cc(Cl)ccc3SC2)c1	?	-10%	-19%	8	?	50µM*	?	Pol kappa inh-2=?
COc1ccc(/C=N/Nc2ncnc3c2[nH]c2ccccc23)c(OC)c1OC	?	1%	-19%	1	?	?	·
O=C(O)c1cn[nH]c1-c1cccc([N+](=O)[O-])c1	-15%	-15%	?	-24	25µM*	20µM*	67*
COc1ccc(CN(C)C(=S)Nc2ccc(Cl)cc2)cc1	26%	4%	-1%	6	?	-13%	·
CC(C)(C)c1cc(C(=O)NCCN2CCCC2)cc(C(C)(C)C)c1	14%	1%	-3%	2	32%	-26%	·
N#CCSc1nnc(SCC#N)s1	?	-6%	?	-75*	?	20µM*	76*
CC(C)c1ccc(NC(=O)C(c2ccc3c(c2)OCO3)N2CCCCC2)cc1 (stereo unspecified)	6%	-8%	-2%	1	-15%	-18%	·
O=C(NCC(=O)N1CCN(C(c2ccccc2)c2ccccc2)CC1)c1ccccc1Br	·	·	·	5	·	-14%	·
COc1cc(/C=N/Nc2ccc(Cl)c(C(=O)O)c2)ccc1OC(=O)c1ccco1	0%	-1%	-10%	1	7%	-18%	·
COc1ccc(N2CC(C(=O)Nc3nnc(SCCC4OCCO4)s3)CC2=O)cc1 (stereo unspecified)	14µM*	-22%	-29%	?	-14%	35µM*	?
CC(SCc1cc(=O)n2c([nH]c3ccccc32)c1C#N)C(=O)O (stereo unspecified)	-30%	-35%	?	?	?	?	?
COc1ccc(/C=N/NC(=O)COc2cccc3cccnc23)cc1OC	?	-15%	?	-10	?	?	·
Cc1nc2ccc(NC(=O)N3CCOCC3)cc2nc1C	0%	-2%	-4%	2	31%	-9%	·
CCOC(=O)N1CCN(Cc2nc3cc(NC(=O)c4ccc(F)cc4)ccc3n2C(C)C)CC1	25%	-7%	-15%	·	6%	8%	·
O=C(Cn1cc(C(F)(F)F)cc(Cl)c1=O)NC1CCS(=O)(=O)C1 (stereo unspecified)	·	-2%	-6%	2	1%	-5%	·
C=CCOc1cccc(/C=C\c2nc(O)c([N+](=O)[O-])c(=O)[nH]2)c1	-22%	-22%	-4%	?	?	-11%	·
COc1cccc2c1C(=O)c1c(O)c3c(c(O)c1C2=O)C[C@](O)(C(=O)CO)C[C@@H]3O[C@H]1C[C@H](N)[C@@H](O)[C@H](C)O1	·	·	-2%[60.1 µM]	·	·	·	·
COC(=O)c1ccccc1-c1ccc(/C=C2\C(=O)N(c3ccccc3)N=C2c2ccccc2)o1	23%	-3%	9%	-2	0%	-9%	·
C=C1C(=O)OC2C1CCC(C)C1C=CC(=O)C12C (stereo unspecified)	·	5%	-39%	-8	45µM*	14µM*	?
SMILES	Pol beta inh	FEN1 inhibitor	Pol kappa inh-1	PI5P4Ka inh	POLI inh	Pol eta inh-1	Pol eta inh-2	others
O=C(O)CCc1ccc(S(=O)(=O)Nc2cc(C(F)(F)F)ccc2N2CCCC2)cc1	·	-8%	?	?	25µM*	22µM*	60*	Pol kappa inh-2=?
COc1cc(/C=C/c2[nH]c(=O)[nH]c(=O)c2[N+](=O)[O-])ccc1OCCC(C)C	24%	-9%	-19%	?	57%	?	·
CC(=O)c1ccc(S(=O)(=O)Nc2ccc(-c3cn4c(C)csc4n3)cc2)cc1	-2%	-9%	-6%[60.1 µM]	·	?	1%	·
CCOC(=O)CCNCc1ccc(F)cc1	-2%	1%	-3%	0	87%	1%	·
CC1(C(=O)NNC(=O)c2ccc(=O)oc2)CC1Br (stereo unspecified)	?	-6%	?	?	?	20µM*	34*
O=c1cc(N2CCOCC2)oc2c1ccc1ccccc12	·	·	18%[60.1 µM]	·	·	·	·
CCCOP(=O)(c1ccc(N(C)C)cc1)C(O)c1ccc(Br)cc1 (stereo unspecified)	4%	-2%	-2%	8	114%	-21%	·
Cc1ccc(C(c2nc3ccccc3[nH]2)n2c(-c3ccccc3)nc3ccccc32)cc1 (stereo unspecified)	·	·	·	-6	·	·	·
Cc1ccc(N=C2NC(=O)/C(=C/C=C/c3ccco3)S2)cc1	22µM*	50µM*	20µM*	-78*	3.2µM*	10µM*	67*
Cc1oc(C(=O)O)cc1COc1ccc2c3c(c(=O)oc2c1)CCC3	35µM*	-16%	?	1	-19%	18µM*	?
